# Out of some 200,000 compounds screened, about 5,100 (2.5%) were called active.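 How the source made its calls: active means activation above the screen-wide mean activation plus 3 SD (cut at about 130% in these data); inactive means the rest.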 The list comes from a sample in which actives are over-represented; it also holds similar structures and randomly drawn compounds. Where a SMILES comes first, the peptide text is derived from it. [ ]: non-standard residue; d: D form. ξ: configuration not given here. ξM = CSCCC(N)C(=O)O
# Test: potentiators of IFN-gamma driven STAT1 reporter – cell-based, HTS, luciferase reporter, primary screen (AID 932);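 further: raw ratio to IFN-gamma control signal so 100% means no change and 0% no light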
# Details: NIH 3T3 STAT1-luciferase reporter, luminescence, at 5.5 µM, hits give high values, 100% = IFN-gamma alone, no compound
row,SMILES,activation (% of control)
1,Cc1ccc(N(C(=O)c2ccc(S(=O)(=O)N(C)C)cc2)C2C=CS(=O)(=O)C2)cc1 (stereo not given),96.7% (inactive)
2,Cc1cc(NC(=O)c2cnn3cccnc23)n(-c2ccccc2)n1,89.3% (inactive)
3,Cc1nc2ccc(C(=O)O)cc2[nH]1,96.9% (inactive)
4,CC(=O)Nc1ccc(Nc2c3ccccc3nc3ccccc23)cc1,137% (active)
5,O=C(NCc1ccccn1)Nc1ccc(F)cc1,108% (inactive)
6,c1ccc(-c2[nH]ncc2-c2nc3ccccc3[nH]2)cc1,89.6% (inactive)
7,COc1cc(SC)ccc1C(=O)Nc1cc(C)ccn1,102% (inactive)
8,COc1ccc(/C=N/NC(=O)Cn2cc(C(F)(F)F)ccc2=O)cc1,97.9% (inactive)
9,COc1cc(OC)cc(-c2nc(=S)n3ccsc3n2)c1,108% (inactive)
10,C#CCSc1nnc(-c2sc3ccccc3c2Cl)o1,140% (active)
11,O=C(Nc1ccc(Br)cn1)c1ccc([N+](=O)[O-])o1,108% (inactive)
12,CN(C)Cc1ccc(F)cc1Sc1cc(Cl)ccc1Cl,98.7% (inactive)
13,O=C(c1ccc(Cl)cc1)c1cnc(Nc2ccccc2)s1,119% (inactive)
14,COC(=O)CNC(=O)C(CCSC)NC(C)=O (stereo not given) (Ac-[ξM]-Gly-OMe),99.5% (inactive)
15,O=C(Nc1nc(-c2cccnc2)cs1)c1ccccc1F,141% (active)
16,O=C1CN(C(=O)COC(=O)c2cnc(Cl)c(Cl)c2)c2ccccc2N1,92.8% (inactive)
17,CCNc1nc(-c2cc3ccccc3o2)cs1,176% (active)
18,O=C(Cc1cccs1)Nc1nnc(C2CC2)s1,90.1% (inactive)
19,CCn1c(SCC(=O)N(C)C2CCS(=O)(=O)C2)nnc1-c1cccs1 (stereo not given),97.1% (inactive)
20,O=C(Cn1cc(C(F)(F)F)ccc1=O)N/N=C/c1ccc(Cl)cc1Cl,116% (inactive)
21,O=C(Cc1cccc2ccccc12)Nc1ccc2oc(-c3ccccc3)nc2c1,102% (inactive)
22,N/C(=N\OC(=O)c1ccc([N+](=O)[O-])cc1)c1ccccn1,81.4% (inactive)
23,COc1cc(S(=O)(=O)N2CCOCC2)ccc1NC(=O)COc1ccc(N(C)S(=O)(=O)c2ccc(C)cc2)cc1,88.9% (inactive)
24,C=CCN1C(=O)C(O)(CC(=O)c2ccccn2)c2ccccc21 (stereo not given),104% (inactive)
25,COCCOCCn1cnc2ccccc21,104% (inactive)
26,CC(C)C(NC(=O)c1ccc(Cl)cc1)C(=O)O (stereo not given),110% (inactive)
27,C/C(=N\NS(=O)(=O)c1ccc(Cl)cc1)c1ccc(NC(=O)c2ccco2)cc1,142% (active)

row,SMILES,activation (% of control)
1,N/C(=N\OC(=O)CC1CCCCC1)c1ccccc1,116% (inactive)
2,CCCc1nc2ccccc2c(C(=O)OCC(=O)c2ccc3c(c2)NC(=O)CO3)c1CC,100% (inactive)
3,CCN(CC)CC(=O)Nc1sc2c(c1C(=O)c1ccccc1C)CCC2,100% (inactive)
4,O=C(Oc1ccc([N+](=O)[O-])cc1)c1ccc2ccccc2n1,94.7% (inactive)
5,CC1CN(S(=O)(=O)c2ccc(C(=O)NN3CCN(C)CC3)cc2)CC(C)O1 (stereo not given),100% (inactive)
6,COc1cccc(C(=O)Nc2cc3c(cc2Br)OCCCO3)c1,141% (active)
7,CCCNC(=O)c1c(Cl)cnn1-c1ccc(C)cc1,142% (active)
8,COc1ccc(-c2noc(CSc3ccc(C)cc3)n2)cc1,102% (inactive)
9,O=C(c1ccc2c(c1)N(Cc1ccc(F)cc1)C(=O)c1ccccc1S2(=O)=O)N1CCN(c2ccccn2)CC1,97.5% (inactive)
10,Cc1nnc(SCC(=O)N2CCc3ccccc32)n1-c1ccccc1,100% (inactive)
11,Cc1cc(C)c2nc(NC(=O)C3CCCO3)sc2c1 (stereo not given),151% (active)
12,O=C(NC1=NCCS1)[C@H](Cc1ccccc1)N1C(=O)c2ccccc2C1=O,107% (inactive)
13,Cc1nc(N2CCOCC2)nc2c1CCCC2,98.4% (inactive)
14,O=C(Nc1ccc(Cl)cc1)c1ccsn1,145% (active)
15,Cc1ccc(-c2nc3ccccc3[nH]2)cc1N,118% (inactive)
16,CC(=O)COc1ccc2c(-c3ccccc3)cc(=O)oc2c1,109% (inactive)
17,Cc1n[nH]c(=S)n1/N=C/c1ccc(Br)o1,104% (inactive)
18,Cc1c(NC(=O)Nc2ccccc2)cccc1[N+](=O)[O-],83.6% (inactive)
19,O=C(Nc1ccccc1Cl)c1ccc2nsnc2c1,133% (active)
20,CCN(CC)c1ccc(C(=O)c2cnc(/N=C/N(C)C)s2)cc1,118% (inactive)
21,N#Cc1c(NC(=O)C2CC(Cl)=CCC2C(=O)O)sc2c1CCCCC2 (stereo not given),103% (inactive)
22,Nc1ccc(-c2sc(N)nc2-c2ccccc2)cc1,94.5% (inactive)
23,C/C(CC(=O)Nc1ccc(C)cc1C)=N\NC(=O)C(C)C,102% (inactive)
24,COc1cccc(OC)c1C(=O)Nc1ccc(N2CCCCC2)cc1,103% (inactive)
25,O=C(Nc1ccc2oc(-c3ccccc3F)nc2c1)c1ccco1,170% (active)
26,NC(=S)N/N=C/c1ccc([N+](=O)[O-])cc1,121% (inactive)
27,Cc1ccc(-c2csc(NC(=O)c3cccs3)n2)cc1,123% (inactive)

row,SMILES,activation (% of control)
1,COc1cc(/C=N/n2c(C)n[nH]c2=S)ccc1OCc1ccccc1,144% (active)
2,Cc1c(C(=O)Nc2ccccc2)sc2nc3n(c(=O)c12)CCCCC3,130% (active)
3,CC(C)c1ccc(NC(=O)NC2CCCCC2)cc1,180% (active)
4,O=S(=O)(c1cccc(C(F)(F)F)c1)N1CCN(c2cnccn2)CC1,108% (inactive)
5,COc1ccc2oc(-c3cccc(NC(=O)CSc4ccc(Cl)cc4)c3)nc2c1,163% (active)
6,CCCCSc1nc2ccccc2[nH]1,121% (inactive)
7,CC(=O)Cc1nsc(NC(=O)c2csc3c2CCCC3)n1,102% (inactive)
8,Cc1ccc(NC(=O)Nc2ccc3oc(C)nc3c2)cc1,177% (active)
9,CC(=O)NS(=O)(=O)c1ccc(NC(=O)C2C3C=CC(C3)C2C(=O)O)cc1 (stereo not given),99.5% (inactive)
10,CCn1ccnc1CN1CCCC(C(=O)c2ccc3c4c(cccc24)CC3)C1 (stereo not given),89.5% (inactive)
11,Cc1cc(O)ccc1-c1cnc2ccccc2n1,108% (inactive)
12,Cc1ccc(O)c(CCc2ccccc2)n1,104% (inactive)
13,CC(C)(C)C1CCC(=NNC(=O)c2cc(-c3ccccc3)n[nH]2)CC1 (stereo not given),113% (inactive)
14,CC(=O)c1cnc(SCCN2C(=O)c3ccccc3C2=O)nc1C,95.5% (inactive)
15,C/[N+]([O-])=C\c1ccc([N+](=O)[O-])o1,99.5% (inactive)
16,Cc1noc(C)c1CCC(=O)O,95.1% (inactive)
17,O=C(Cc1csc(Nc2nc(=S)[nH]c3ccccc23)n1)NCCCN1CCN(c2cccc(Cl)c2)CC1,90.9% (inactive)
18,Cc1c(C(=O)Nc2cccc(-c3nnc4n3CCCCC4)c2)oc2ccccc12,104% (inactive)
19,O=C(NC1=NCCS1)c1ccc(Cl)s1,141% (active)
20,COc1ccc(-c2csc(Nc3ccccn3)n2)cc1,110% (inactive)
21,COc1ccc(/C=N/NC(=O)Nc2ccc3nsnc3c2)c(OC)c1,114% (inactive)
22,CC1CN(/C=C/C(=O)C(F)(F)F)CC(C)O1 (stereo not given),95.8% (inactive)
23,CC(NC(=O)Nc1ccccc1)C(c1cccs1)N1CCN(c2ccccc2)CC1 (stereo not given),87% (inactive)
24,C=CS(=O)c1sc(Cl)c(N2CCOCC2)c1[N+](=O)[O-] (stereo not given),86.3% (inactive)
25,Cc1ccc(NC(=O)c2oc3ccccc3c2C)c([N+](=O)[O-])c1,100% (inactive)
26,CS(=O)(=O)n1nc(-c2ccccc2)nc1NCc1ccco1,102% (inactive)
27,COc1ccc(/C=N/S(=O)(=O)c2ccccc2)cc1OC,107% (inactive)

row,SMILES,activation (% of control)
1,CC(C)Oc1ccc(Cc2n[nH]c(=S)n2Cc2ccccc2)cc1Cl,90.5% (inactive)
2,Cc1cccc(NC(=O)c2ccc3nsnc3c2)c1C,104% (inactive)
3,O=C(Nc1cccc(-c2nc3ncccc3o2)c1)c1ccco1,98.8% (inactive)
4,CNC(=S)N/N=C/c1ccc(OCc2ccccc2)c(Br)c1,119% (inactive)
5,CCN(CC)C(=O)c1sc2nc(-c3ccccc3)ccc2c1N,146% (active)
6,COc1ccc(/C=N/Nc2nc3ccccc3c(=O)[nH]2)cc1,155% (active)
7,CCCC(=O)Nc1nc2ccc(NC(=O)c3c(F)c(F)c(OC)c(F)c3F)cc2s1,102% (inactive)
8,c1ccc(CN=C2Nc3ccccc3CS2)nc1,135% (active)
9,COc1ccc(C2COC(=O)C2=N)c(NC(=O)c2ccccc2)c1 (stereo not given),107% (inactive)
10,CCn1c(CSCc2c(Cl)cccc2Cl)n[nH]c1=S,98.8% (inactive)
11,Cc1[nH]n(-c2ccccc2)c(=O)c1/C=N/NC(=O)c1ccoc1C,155% (active)
12,CCC(O)C1CCN(Cc2cn(-c3ccc(OC)cc3)nc2-c2cccc(F)c2)CC1 (stereo not given),107% (inactive)
13,CC(C)c1ccc(Nc2ncccc2C#N)cc1,135% (active)
14,COCC(=O)N=Nc1c(O)[nH]c2ccccc12,110% (inactive)
15,Cc1nn(-c2ccccc2)c(NC(=O)c2cccs2)c(-c2ccc(Cl)cc2)c1=O,107% (inactive)
16,CN=c1scc(-c2cc(OC)ccc2OC)n1/N=C/c1c(C)[nH]c2ccccc12,112% (inactive)
17,CCN1CCc2nc(NC(=O)c3cc(F)c(F)cc3Cl)sc2C1,111% (inactive)
18,Cc1[nH]n(-c2ccc(Cl)cc2)c(=O)c1/C=N/n1c(C)nc2ccccc2c1=O,99.3% (inactive)
19,Clc1ccc(-c2nnc(SCc3nc4ccccc4s3)o2)cc1,122% (inactive)
20,O=C(Nc1ccccc1)c1cccnc1Nc1ccccc1,99.2% (inactive)
21,CCOC(=O)CSc1nc2ccc(C)cc2[nH]1,111% (inactive)
22,CC(=O)Nc1ccc(NC(=S)NC(=O)/C=C/c2ccccc2)cc1,87.3% (inactive)
23,CCOc1ccc(NC(=O)CN(C)CC(=O)NC(C)c2ccccc2)cc1OCC (stereo not given),99.4% (inactive)
24,Cc1ccnc(NC(=O)c2ccoc2C)c1,127% (inactive)
